Test results as given in the supplement of paper PMC7366291.
Structures can show the parent of a compound that is named as a salt. ± gives the standard deviation or the standard deviation of the averaged measurements.

Experiments:
Settings in all cases: 25 µM; exposure: 24-48 hpf
[1] = tested on: Danio rerio Tg(wt1b:EGFP) embryo, pronephros; assay: glomerular separation, fold change vs DMSO control; higher = glomeruli further apart (abnormal)
Procedure, shortened: (§1)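 From 24 to 48 hpf, at 28.5°C, dechorionated Tg(wt1b:EGFP) zebrafish embryos sat in HEPES-buffered E3 with 0.003% PTU carrying 25 μM compound and 0.5% DMSO. Their pronephroi were imaged dorsally in 96-well plates filled with agarose, using 470 nm light and 10 z-slices. A Fiji macro measured distances and angles between 16 reference points that were set manually on maximum projections, and any value more than 2 SD from its feature mean was excluded. Features are expressed as fold change relative to the mean of DMSO-treated embryos imaged on the same day.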

[2] = tested on: Danio rerio Tg(wt1b:EGFP) embryo, pronephros; assay: glomerular width (mean of left and right), fold change vs DMSO control; higher = wider glomerulus
Procedure, shortened: as §1

[3] = tested on: Danio rerio Tg(wt1b:EGFP) embryo, pronephros; assay: fraction of imaged embryos annotated as normal kidney; higher = less nephrotoxic; extreme values may be limits of the assay
Procedure, shortened: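 Dechorionated Tg(wt1b:EGFP) zebrafish embryos were incubated with 25 μM compound in 0.5% DMSO, 5 mM HEPES-buffered E3 and 0.003% PTU from 24 to 48 hpf at 28.5°C. Pronephroi were then imaged by widefield fluorescence, and the fraction of embryos per treatment assigned by hand to the normal-kidney category is given.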

[4] = tested on: Danio rerio Tg(wt1b:EGFP) embryo, pronephros; assay: pronephric angle neck segment to proximal convoluted tubule (mean of left and right), fold change vs DMSO control; higher = larger pronephric angle
Procedure, shortened: as §1

Compound	glomerular separation [1]	glomerular width [2]	fraction of imaged embryos annotated as normal kidney [3]	pronephric angle neck segment [4]
COc1cnc(NS(=O)(=O)c2ccc(N)cc2)nc1 [Sulfameter]	0.925 ± 0.34	1.01 ± 0.021	0.833	0.9915 ± 0.0018
CCc1c2c(nc3ccc(OC(=O)N4CCC(N5CCCCC5)CC4)cc13)-c1cc3c(c(=O)n1C2)COC(=O)[C@]3(O)CC [Irinotecan hydrochloride trihydrate]	1.09 ± 0.45	1.02 ± 0.022	0.667	1.02 ± 0.028
Nc1ncnc2c1ncn2C1OC(COP(=O)(O)O)C(O)C1O (configuration not stated) [Adenosine 5'-monophosphate monohydrate]	0.936 ± 0.26	1.029 ± 0.0059	0.917	0.9657 ± 0.0086
